The results in this text go back to PubChem BioAssay (Tox21).

Inconclusive results are not listed. A structure can be active in one record and inactive in another. The source made the active and inactive calls. Unless noted, calls come from the whole dose curve; as a rule, active = well fitted curve in the direction sought with a large enough effect in the repeat runs; inconclusive = weak or mixed curves; inactive = no such curve, though single readings can be large; an effect the other way counts as inactive or inconclusive.

Test [1] in a line: qHTS assay to identify small molecule agonists of H2AX (AID 1224845; active = well fitted activation curve with a large enough effect in the signal ratio in the repeat runs, not every such curve was filed as active; the % refers to the signal ratio). In short, it runs like this:
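Phospho-H2AX Ser139 measured by HTRF (ex 320 nm; em 665 and 620 nm) after 24 hr antibody incubation. Compounds, 15 concentrations, 0.76% DMSO, were applied to CHO-K1 cells for 3hr at 37C before lysis.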
In general terms: In qHTS, concentration-response curves come from the screen itself.

Test [2] can be described thus: qHTS assay to identify small molecule agonists of the hypoxia (HIF-1) signaling pathway (AID 1224846; active = well fitted activation curve with a large enough effect in the signal ratio in the repeat runs, not every such curve was filed as active; the % refers to the signal ratio). In short, it runs like this:
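A low-serum medium (0.5% dialyzed FBS) holding 2,000 HRE-bla ME-180 cells per well is preincubated for 5 hrs, dosed with compounds by pintool, and kept a further 17 hrs at 37C, 5% CO2 before CCF4-AM FRET detection of beta-lactamase.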

Test [3] in a line: qHTS assay to identify small molecule agonists of H2AX - cell viability counter screen (AID 1224847; calls by dose curve; note: top concentration of the series differs between compounds; nearly all actives have a fitted effect of over 30% in size). Summed up: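 Viability of CHO-K1 (wild type) cells after 3 hr compound exposure was measured by CellTiter-Glo luminescence.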
Test [4] is described as follows: qHTS assay to identify small molecule antagonists of the estrogen related receptor (ERR) signaling pathway from Tox21 library (AID 1224848). Note: nearly all actives have a fitted effect of over 50% in size. In short, it runs like this: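 Reading was by luminescence 30 min after ONE-Glo addition. Before that, ERR cells at 2,000 per well had rested 6 h at 37 C/5% CO2 and then received pin-tooled compounds in DMSO for 18 h at 37 C.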

A short description of test [5]: qHTS assay to identify small molecule agonists of the estrogen related receptor (ERR) signaling pathway from Tox21 library (AID 1224849; calls by dose curve; note: nearly all actives have a fitted effect of over 15% in size). As to conditions: ERR reporter cell line, ONE-Glo luciferase, 18 h. In short, it runs like this: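 Screening used an NTP-provided ERR luciferase cell line. Compounds in DMSO were added 6 h after seeding and left 18 h at 37 C before a 30 min ONE-Glo step and luminescence reading.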

Test [6] is described as follows: qHTS RealTime-Glo MT Cell Viability Assay in HEK293 cells - 32 hour (AID 1224868). Note: top concentration of the series differs between compounds; nearly all actives have a fitted effect of over 50% in size. In short, it runs like this: (§1)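 HEK293 cells were seeded at 600 cells/well together with NanoLuc luciferase and cell-permeant prosubstrate, preincubated 5 h at 37 C/5% CO2, then given compound in DMSO by pintool. Luminescence from viable-cell prosubstrate reduction was read repeatedly over 40 h.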

A short description of test [7]: A CellTox Green Cytotoxicity Assay to monitor cytotoxicity in HEK293 cells - 0 hour (AID 1224869). Note: nearly all actives have a fitted effect of over 50% in size. In short, it runs like this:
(§2)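 Fluorescence intensity, read at 0, 8, 16, 24, 32 and 40 h of compound treatment, reflected dye binding to DNA of dead HEK293 cells; compounds (23 nL, DMSO) were added 5 h after plating cells with reagent.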

Test [8] in a line: qHTS RealTime-Glo MT Cell Viability Assay in HepG2 cells - 40 hour (AID 1224870). Note: nearly all actives have a fitted effect of over 50% in size. In short, it runs like this: (§3)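 Real-time viability: cells seeded at 600 per well together with NanoLuc and cell-permeant prosubstrate, compounds added after 5 h incubation. Luminescence tracked at 0, 8, 16, 24, 32 and 40 h of exposure.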
Test [9] is described as follows: A CellTox Green Cytotoxicity Assay to monitor cytotoxicity in HEK293 cells - 40 hour (AID 1224871). Note: nearly all actives have a fitted effect of over 45% in size. In short, it runs like this: as §2
A short description of test [10]: qHTS RealTime-Glo MT Cell Viability Assay in HEK293 cells - 16 hour (AID 1224872). Note: nearly all actives have a fitted effect of over 50% in size. Note: potency is the fitted concentration of half-maximal effect. Summed up:
as §1

A short description of test [11]: qHTS RealTime-Glo MT Cell Viability Assay in HepG2 cells - 8 hour (AID 1224873). Note: nearly all actives have a fitted effect of over 55% in size. Note: potency is the fitted concentration of half-maximal effect. In short, it runs like this:
as §3

Test [12] is described as follows: qHTS RealTime-Glo MT Cell Viability Assay in HEK293 cells - 40 hour (AID 1224874). Note: nearly all actives have a fitted effect of over 50% in size. The conditions noted are these: RealTime-Glo luminescence; max response: stronger effect = lower value. Summed up: (§4)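 Viable HEK293 cells reduce a cell-permeant prosubstrate; the product diffuses out and is consumed by NanoLuc in the medium to give light. Compounds went in after a 5 h incubation and plates were read over the treatment course.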

Test [13] is described as follows: A CellTox Green Cytotoxicity Assay to monitor cytotoxicity in HEK293 cells - 24 hour (AID 1224875). Note: nearly all actives have a fitted effect of over 45% in size. In short, it runs like this:
as §2

Test [14] can be described thus: A CellTox Green Cytotoxicity Assay to monitor cytotoxicity in HepG2 cells - 16 hour (AID 1224876). Note: nearly all actives have a fitted effect of over 45% in size. In short, it runs like this: (§5)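 Using 1536-well format, dye-containing HepG2 suspension was seeded, allowed 5 h at 37 C/5% CO2, dosed by pintool with compounds, positive and negative controls, and imaged for fluorescence across 40 h.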
Test [15] can be described thus: qHTS RealTime-Glo MT Cell Viability Assay in HepG2 cells - 32 hour (AID 1224877). Note: nearly all actives have a fitted effect of over 55% in size. In short, it runs like this: (§6)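 HepG2 cells were seeded at 600 cells/well together with NanoLuc luciferase and a cell-permeant prosubstrate, preincubated 5 h at 37 C/5% CO2, then pin-dosed with compounds in DMSO. Nonlytic luminescence from viable cells was read at each time point.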

Test [16] can be described thus: A CellTox Green Cytotoxicity Assay to monitor cytotoxicity in HepG2 cells - 24 hour (AID 1224878). Note: nearly all actives have a fitted effect of over 45% in size. In short, it runs like this: as §5
Test [17] is described as follows: A CellTox Green Cytotoxicity Assay to monitor cytotoxicity in HepG2 cells - 40 hour (AID 1224879). Note: nearly all actives have a fitted effect of over 40% in size. In short, it runs like this:
as §5

A short description of test [18]: qHTS RealTime-Glo MT Cell Viability Assay in HEK293 cells - 0 hour (AID 1224880). In short, it runs like this:
as §4

Test [19] is described as follows: qHTS RealTime-Glo MT Cell Viability Assay in HepG2 cells - 24 hour (AID 1224867). Note: nearly all actives have a fitted effect of over 50% in size. In short, it runs like this: as §6
% is set by controls: 0 for no effect and ±100 for the full control effect.

`CC(C)(C#N)C(C)(C)C#N`: the Potency result in [1], in test [3], in test [4], in [6], in test [7] and in test [8] was “inactive” throughout. Also, the Potency entry in [9], in test [10], in [11], in test [13], in [14] and in test [15] was “inactive” throughout. The Potency entry in test [16] and in [17] was “inactive” in each case. Besides, the compound was classed as inactive in test [2] and in test [18]. Moreover, the activity change, positive = activation in [5] (at 92.4 µM (top of the series)) was -14.1% (inactive). Also, in test [12], the max response is 1.19% (inactive).

As to `CC(C)[C@@H](C(=O)O[C@@H](C#N)c1cccc(Oc2ccccc2)c1)c1ccc(Cl)cc1`, the Potency entry in [1], in [7], in test [8], in test [9], in test [13] and in test [14] was “inactive” in each case. The Potency entry in test [15], in test [16] and in [17] was “inactive” throughout. For the same compound, the Potency in test [10] was 24.9 µM (active); in [11], 49.7 µM (active) and inactive. Also, the compound was called inactive in test [18].

In the case of `CN1CC[C@]23c4c5ccc(O)c4O[C@H]2[C@@H](O)C=C[C@H]3[C@H]1C5`, the Potency result in test [1], in [3], in test [4], in test [6], in test [7] and in [8] was “inactive” in each case. The Potency result in [9], in test [10], in test [11], in test [14], in test [15] and in [16] was “inactive” each time. In addition, the compound was classed as inactive in [2] and in [18]. In test [5] (at 92.4 µM (top of the series)), the activity change, positive = activation was 1.06% (inactive). The max response in [12] is 1.75% (inactive).

As to `CC(Cl)C(=O)O` (stereo not drawn), the Potency entry in [1], in test [3], in [19], in test [6], in test [7] and in [8] was “inactive” throughout. Further, the Potency entry in [10], in [11], in test [14], in [15], in [16] and in test [17] was “inactive” throughout. Moreover, the outcome in [2] and in [18] was inactive. In addition, in test [12], the max response is 19.1% (inactive).

Regarding `C=CCc1ccccc1O`, the Potency entry in test [1], in [3], in test [4], in test [7], in test [8] and in [9] was “inactive” in each case. In addition, the Potency result in test [11], in test [13], in test [14], in test [15], in test [16] and in test [17] was “inactive” in each case. Also, the compound was classed as inactive in test [2] and in test [18]. The activity change, positive = activation in test [5] (at 92.4 µM (top of the series)) is 0.524% (inactive). Further, the max response in test [12] was 7.74% (inactive).

Take `COCc1cnc(C2=NC(C)(C(C)C)C(=O)N2)c(C(=O)O)c1` (stereo not drawn): the Potency entry in test [1], in [19], in test [6], in [7], in test [8] and in [9] was “inactive” each time. Further, the Potency result in [10], in [11], in test [14], in [15] and in test [16] was “inactive” each time. In addition, the result in test [2] and in test [18] was inactive. Besides, the max response in test [12] is 9.64% (inactive).

With `C[N+]1(CCF)[C@@H]2CC[C@H]1CC(OC(=O)C(O)(c1ccccc1)c1ccccc1)C2` (stereo partly drawn), the compound was called inactive in test [2] and in [18]. For the same compound, the Potency result in test [3], in [19], in test [6], in test [8], in [9] and in test [10] was “inactive” throughout. Besides, the Potency entry in test [11], in test [13], in test [14], in [15], in test [16] and in [17] was “inactive” throughout. For the same compound, the max response in test [12] is 2.19% (inactive).

On to `O=C(O)c1ccc(=O)[nH]c1`, for which the Potency entry in test [1], in [3], in test [4], in test [6], in test [7] and in test [8] was “inactive” each time. The Potency result in [9], in test [10], in test [11], in test [13], in test [14] and in test [15] was “inactive” in each case. In addition, the Potency result in test [16] and in test [17] was “inactive” each time. The result in [2] and in test [18] was inactive. In addition, the activity change, positive = activation in [5] (at 42.5 µM (top of the series)) is 5.02% (inactive). In [12], the max response was 5.8% (inactive).

For `CCCSP(=S)(OCC)Oc1ccc(SC)cc1` (stereo not drawn), the Potency entry in [1], in test [3], in [4], in test [6], in [7] and in test [8] was “inactive” throughout. Moreover, the Potency entry in test [9], in test [10], in [11], in test [13], in [14] and in [15] was “inactive” throughout. The Potency entry in test [16] and in [17] was “inactive” each time. Besides, the compound was called inactive in [2] and in test [18]. In addition, the activity change, positive = activation in test [5] (at 92.4 µM (top of the series)) is 2.16% (inactive). Also, the max response in test [12] was 3.34% (inactive).

For the compound `Nc1ccc2c(c1)Cc1ccccc1-2`, the call in test [2] and in test [18] was inactive. Besides, the Potency result in test [3], in test [4], in test [8], in test [9], in test [11] and in test [13] was “inactive” in each case. In addition, the Potency entry in test [14], in test [15], in test [16] and in test [17] was “inactive” throughout. For the same compound, the activity change, positive = activation in test [5] (at 92.4 µM (top of the series)) was -8.59% (active).

For the compound `CC(Cc1ccccc1)NCc1ccccc1Cl` (stereo not drawn), the Potency entry in test [1], in test [19], in test [6], in test [7], in [8] and in test [10] was “inactive” each time. Further, the Potency entry in test [11], in test [14], in test [15] and in test [16] was “inactive” in each case. Besides, the max response in test [12] is -14.1% (inactive). For the same compound, the compound was classed as inactive in [18].

Regarding `CCCCCCCCP(=O)(O)O`, the Potency result in test [1], in [3], in test [19], in [6], in test [8] and in [9] was “inactive” each time. For the same compound, the Potency entry in [10], in [11], in test [13], in [14], in [15] and in test [16] was “inactive” each time. Further, the Potency result in [17] was “inactive”. For the same compound, the compound was classed as inactive in [2] and in test [18]. The max response in test [12] was -9.79% (inactive).
